# Measured values as given in the supplement of paper PMC10849652.
# Targets with a hit are over-represented here; the source holds about 7,900 in all. About 0.6% of all pairs of compound and target were hits. A number with no mark means an inactive call.
# Key:
# Assay in all cases: log2 fold change, soluble protein after heating vs DMSO (PISA); higher = thermal stabilisation; K562 cells, 10 uM, 30 min; active = over 0.2 and 3.5 SD of the protein, either way, in both replicates (recomputed)
# erlotinib = compound: C#Cc1cccc(Nc2ncnc3cc(OCCOC)c(OCCOC)cc23)c1 [erlotinib]
# Method in brief: (§1)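 Values are thermal stability changes relative to control samples and are taken from duplicates. They are stated as log2 fold changes. Before quantification by TMTpro 16plex LC-MS/MS with equalised channel sums, K562 cells at 2×10^6 cells/mL were treated with 10 μM compound for 30 min, heated in aliquots for 3 min across 48°C-58°C, pooled, extracted in PBS with 0.5% NP-40 at 4°C, and centrifuged at 21,000xg for 90 min to give the soluble supernatant.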
# [1] = compound: C/C(=N\NC(=O)C1=CC(=CC=C1)S(=O)(=O)N2CCOCC2)/C3=C(C=CC(=C3)Cl)O
# Method in brief: as §1
# [2] = compound: C1=CC(=C(C=C1Cl)C2=NC3=NC=CN=C3C(=N2)NC4=CC=NC=C4)F
# Method in brief: as §1
# [3] = compound: C1=CC(=CC=C1C2=NC3=C(N2)C=C(C=C3)C(=O)N)OC4=CC=C(C=C4)Cl
# Method in brief: as §1
# [4] = compound: C1=CC2=C(C=CC(=C2)/C=C\3/C(=O)NC(=NCC4=CC=CS4)S3)N=C1
# Method in brief: as §1
# [5] = compound: C1=CC2=NC=CN=C2C=C1/C=C/3\C(=O)NC(=O)S3
# Method in brief: as §1
# [6] = compound: C1=CC=C(C=C1)C2=NC(=C(N2)C3=CC=NC=C3)C4=CC(=C(C=C4)Cl)O
# Method in brief: as §1
# [7] = compound: C1=CC=C2C(=C1)C3=NNC4=CC=CC(=C43)C2=O
# Method in brief: as §1
# [8] = compound: C1CCN(C1)C(=O)NC2=CC=CC(=C2)NC3=NC=C(C(=N3)NCCC4=CN=CN4)Br
# Method in brief: as §1
# [9] = compound: C1CN(CCC1(CC2=CC=C(C=C2)Cl)N)C3=NC=NC4=C3C=CN4
# Method in brief: as §1
# IRAK-1-4 Inhibitor I = compound: C1COCCN1CCN2C3=CC=CC=C3N=C2NC(=O)C4=CC(=CC=C4)[N+](=O)[O-] [IRAK-1-4 Inhibitor I]
# Method in brief: as §1
# ibrutinib = compound: C=CC(=O)N1CCC[C@@H](n2nc(-c3ccc(Oc4ccccc4)cc3)c3c(N)ncnc32)C1 [ibrutinib]
# Method in brief: as §1
# [10] = compound: CC(=O)c1cnc2ccc(-c3cc(Cl)c(O)c(Cl)c3)nc2c1N[C@H]1CC[C@H](CN(C)C)CC1
# Method in brief: as §1
# ralimetinib = compound: CC(C)(C)Cn1c(N)nc2ccc(-c3[nH]c(C(C)(C)C)nc3-c3ccc(F)cc3)nc21 [ralimetinib]
# Method in brief: as §1
# [11] = compound: CC(C)(O)CC(=O)NCCn1ccc2ncnc(Nc3ccc(Oc4cccc(C(F)(F)F)c4)c(Cl)c3)c21
# Method in brief: as §1
# [12] = compound: CC(C)C1=C2N=C(C=C(N2N=C1)NCC3=CC=CC=C3)NCCCCCCN
# Method in brief: as §1
# [13] = compound: CC(C)C[C@@H](C=O)NC(=O)[C@H](CC(C)C)NC(=O)[C@H](CC(C)C)NC(=O)OCc1ccccc1
# Method in brief: as §1
# pinometostat = compound: CC(C)N(C[C@H]1O[C@@H](n2cnc3c(N)ncnc32)[C@H](O)[C@@H]1O)[C@H]1C[C@@H](CCc2nc3cc(C(C)(C)C)ccc3[nH]2)C1 [pinometostat]
# Method in brief: as §1
# [14] = compound: CC1=C(C(CC(=O)N1)C2=CC=C(C=C2)C(F)(F)F)C(=O)NC3=C(C=C4C(=C3)C=NN4)F
# Method in brief: as §1
# [15] = compound: CC1=C(C2=C(C=C1)C(=O)C3=CC=CC=C3N2CCCN)C
# Method in brief: as §1
# UniProt Q96GS6, sequence (Q96GS6 whole entry, looked up): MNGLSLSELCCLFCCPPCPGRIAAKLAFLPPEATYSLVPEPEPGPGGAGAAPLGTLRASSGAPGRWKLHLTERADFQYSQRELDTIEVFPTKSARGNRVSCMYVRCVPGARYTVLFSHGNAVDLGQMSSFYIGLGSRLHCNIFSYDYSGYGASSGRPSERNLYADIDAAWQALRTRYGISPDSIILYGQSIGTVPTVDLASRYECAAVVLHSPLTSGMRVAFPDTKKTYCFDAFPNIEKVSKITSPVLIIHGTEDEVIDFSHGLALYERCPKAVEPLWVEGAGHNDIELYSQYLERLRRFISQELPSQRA
# UniProt Q15057, sequence (Q15057 whole entry, looked up): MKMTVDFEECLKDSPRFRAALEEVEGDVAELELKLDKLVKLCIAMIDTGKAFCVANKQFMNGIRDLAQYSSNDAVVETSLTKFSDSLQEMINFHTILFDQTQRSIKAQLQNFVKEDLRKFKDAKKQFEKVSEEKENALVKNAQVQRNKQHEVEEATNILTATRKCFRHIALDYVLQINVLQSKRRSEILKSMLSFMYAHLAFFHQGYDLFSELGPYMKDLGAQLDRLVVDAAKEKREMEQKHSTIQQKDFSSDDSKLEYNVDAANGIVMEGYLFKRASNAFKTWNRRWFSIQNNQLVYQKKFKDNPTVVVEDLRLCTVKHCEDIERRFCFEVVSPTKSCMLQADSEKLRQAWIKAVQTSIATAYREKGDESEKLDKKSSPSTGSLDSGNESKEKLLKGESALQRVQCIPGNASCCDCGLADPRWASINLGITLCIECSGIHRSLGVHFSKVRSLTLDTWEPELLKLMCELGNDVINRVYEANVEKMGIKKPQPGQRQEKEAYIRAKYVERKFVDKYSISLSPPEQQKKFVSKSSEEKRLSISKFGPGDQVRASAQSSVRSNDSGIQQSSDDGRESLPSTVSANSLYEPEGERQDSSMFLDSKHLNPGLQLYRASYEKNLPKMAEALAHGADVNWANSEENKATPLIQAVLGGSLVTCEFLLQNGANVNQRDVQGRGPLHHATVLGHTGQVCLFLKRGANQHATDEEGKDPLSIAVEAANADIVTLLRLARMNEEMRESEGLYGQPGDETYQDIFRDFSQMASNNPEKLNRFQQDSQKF
# UniProt Q9Y6H3, sequence (Q9Y6H3 whole entry, looked up): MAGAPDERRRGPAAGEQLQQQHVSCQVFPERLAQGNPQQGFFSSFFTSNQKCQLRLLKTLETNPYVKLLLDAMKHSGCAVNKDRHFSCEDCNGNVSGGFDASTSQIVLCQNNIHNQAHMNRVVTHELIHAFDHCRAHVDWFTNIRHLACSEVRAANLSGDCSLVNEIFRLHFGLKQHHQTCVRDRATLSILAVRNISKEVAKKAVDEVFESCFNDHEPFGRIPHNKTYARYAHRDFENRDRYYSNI
# UniProt O94973, sequence (O94973 whole entry, looked up): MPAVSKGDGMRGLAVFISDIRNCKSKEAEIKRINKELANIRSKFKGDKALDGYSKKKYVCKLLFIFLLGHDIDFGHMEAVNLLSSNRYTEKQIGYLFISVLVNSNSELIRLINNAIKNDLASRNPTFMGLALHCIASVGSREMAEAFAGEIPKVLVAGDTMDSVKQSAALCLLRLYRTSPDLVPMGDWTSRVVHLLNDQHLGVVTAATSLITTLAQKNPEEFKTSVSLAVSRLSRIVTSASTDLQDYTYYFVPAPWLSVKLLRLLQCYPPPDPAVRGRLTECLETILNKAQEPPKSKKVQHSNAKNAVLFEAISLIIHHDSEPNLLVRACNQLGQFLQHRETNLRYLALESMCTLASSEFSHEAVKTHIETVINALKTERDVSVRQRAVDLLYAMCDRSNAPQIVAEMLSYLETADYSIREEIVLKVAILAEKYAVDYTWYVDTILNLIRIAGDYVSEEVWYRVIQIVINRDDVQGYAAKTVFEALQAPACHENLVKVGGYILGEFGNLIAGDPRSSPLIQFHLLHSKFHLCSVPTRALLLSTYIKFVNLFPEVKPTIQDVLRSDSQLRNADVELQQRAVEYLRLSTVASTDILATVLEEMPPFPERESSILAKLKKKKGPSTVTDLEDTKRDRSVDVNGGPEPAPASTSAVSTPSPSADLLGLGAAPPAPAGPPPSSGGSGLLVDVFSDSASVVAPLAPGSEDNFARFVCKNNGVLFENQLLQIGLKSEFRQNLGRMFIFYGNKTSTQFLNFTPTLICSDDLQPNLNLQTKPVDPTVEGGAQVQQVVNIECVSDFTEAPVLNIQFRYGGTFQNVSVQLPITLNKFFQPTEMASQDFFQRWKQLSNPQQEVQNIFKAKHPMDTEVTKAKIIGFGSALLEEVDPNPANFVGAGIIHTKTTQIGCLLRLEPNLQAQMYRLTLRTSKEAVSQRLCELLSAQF
# UniProt Q07960, sequence (Q07960 whole entry, looked up): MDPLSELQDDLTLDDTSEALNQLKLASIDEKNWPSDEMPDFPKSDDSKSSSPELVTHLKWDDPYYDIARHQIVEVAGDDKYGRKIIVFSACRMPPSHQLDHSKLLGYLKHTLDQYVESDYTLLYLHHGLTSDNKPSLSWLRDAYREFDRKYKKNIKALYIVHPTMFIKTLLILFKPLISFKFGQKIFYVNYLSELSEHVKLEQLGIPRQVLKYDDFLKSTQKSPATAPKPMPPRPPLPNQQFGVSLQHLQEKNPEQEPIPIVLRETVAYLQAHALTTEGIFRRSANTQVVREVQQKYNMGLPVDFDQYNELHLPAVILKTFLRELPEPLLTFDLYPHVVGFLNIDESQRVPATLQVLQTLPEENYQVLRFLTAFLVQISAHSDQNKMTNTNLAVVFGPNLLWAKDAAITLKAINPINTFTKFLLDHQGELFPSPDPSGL
# UniProt Q8WUW1, sequence (Q8WUW1 whole entry, looked up): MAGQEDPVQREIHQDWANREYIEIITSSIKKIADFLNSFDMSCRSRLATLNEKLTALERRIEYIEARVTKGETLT
# UniProt Q9P287, sequence (Q9P287 whole entry, looked up): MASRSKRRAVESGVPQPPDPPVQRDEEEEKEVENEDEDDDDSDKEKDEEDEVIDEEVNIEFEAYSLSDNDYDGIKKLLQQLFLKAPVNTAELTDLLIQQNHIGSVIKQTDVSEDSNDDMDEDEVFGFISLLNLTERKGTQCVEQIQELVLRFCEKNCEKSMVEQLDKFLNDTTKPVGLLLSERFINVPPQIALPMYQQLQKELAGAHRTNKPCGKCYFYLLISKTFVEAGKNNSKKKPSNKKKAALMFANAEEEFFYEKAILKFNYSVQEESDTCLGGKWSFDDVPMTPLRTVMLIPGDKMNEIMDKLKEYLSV
# UniProt Q9H8Y5, sequence (Q9H8Y5 whole entry, looked up): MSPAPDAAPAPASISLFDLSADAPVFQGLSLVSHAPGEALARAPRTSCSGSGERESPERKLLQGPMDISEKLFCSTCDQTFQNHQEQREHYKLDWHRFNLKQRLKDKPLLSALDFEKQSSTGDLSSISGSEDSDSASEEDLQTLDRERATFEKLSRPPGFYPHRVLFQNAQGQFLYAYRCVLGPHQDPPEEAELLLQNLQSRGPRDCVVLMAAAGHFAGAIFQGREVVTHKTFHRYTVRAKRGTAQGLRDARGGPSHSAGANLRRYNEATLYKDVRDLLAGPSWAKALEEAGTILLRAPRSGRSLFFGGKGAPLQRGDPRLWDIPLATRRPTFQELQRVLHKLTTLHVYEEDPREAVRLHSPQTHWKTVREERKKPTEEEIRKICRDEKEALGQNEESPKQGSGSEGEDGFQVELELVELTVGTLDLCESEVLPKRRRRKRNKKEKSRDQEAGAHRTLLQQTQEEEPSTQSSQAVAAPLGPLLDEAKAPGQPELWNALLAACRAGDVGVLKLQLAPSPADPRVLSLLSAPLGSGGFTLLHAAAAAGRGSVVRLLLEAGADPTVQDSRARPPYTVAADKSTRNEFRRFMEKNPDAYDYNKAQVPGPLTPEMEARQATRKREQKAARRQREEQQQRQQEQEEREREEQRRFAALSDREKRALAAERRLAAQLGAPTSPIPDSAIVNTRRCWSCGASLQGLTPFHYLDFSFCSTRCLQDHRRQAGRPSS
# UniProt Q13795, sequence (Q13795 whole entry, looked up): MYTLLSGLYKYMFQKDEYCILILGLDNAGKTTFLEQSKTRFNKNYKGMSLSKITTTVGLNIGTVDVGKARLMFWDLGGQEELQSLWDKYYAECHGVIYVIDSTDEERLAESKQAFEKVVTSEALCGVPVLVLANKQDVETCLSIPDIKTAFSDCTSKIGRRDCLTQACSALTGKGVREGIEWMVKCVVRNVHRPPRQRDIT
# UniProt Q9UBL3, sequence (Q9UBL3 whole entry, looked up): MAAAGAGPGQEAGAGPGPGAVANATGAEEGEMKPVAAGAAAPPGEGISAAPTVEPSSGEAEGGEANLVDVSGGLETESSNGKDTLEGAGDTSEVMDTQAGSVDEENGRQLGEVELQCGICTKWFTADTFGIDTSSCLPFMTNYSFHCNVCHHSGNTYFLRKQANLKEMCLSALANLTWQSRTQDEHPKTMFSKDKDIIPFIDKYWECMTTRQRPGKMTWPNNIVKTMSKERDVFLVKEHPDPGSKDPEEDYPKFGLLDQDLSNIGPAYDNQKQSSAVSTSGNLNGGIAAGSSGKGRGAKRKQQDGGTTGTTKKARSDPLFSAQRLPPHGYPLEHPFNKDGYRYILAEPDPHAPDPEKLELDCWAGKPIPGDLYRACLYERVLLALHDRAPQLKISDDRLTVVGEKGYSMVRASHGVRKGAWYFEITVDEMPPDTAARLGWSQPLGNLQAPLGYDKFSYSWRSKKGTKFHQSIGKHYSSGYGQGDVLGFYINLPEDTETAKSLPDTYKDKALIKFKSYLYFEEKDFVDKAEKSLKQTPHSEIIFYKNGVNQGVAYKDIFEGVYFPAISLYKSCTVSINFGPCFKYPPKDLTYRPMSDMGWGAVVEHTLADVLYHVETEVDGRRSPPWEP
Target,log2 fold change (erlotinib),log2 fold change [1],log2 fold change [2],log2 fold change [3],log2 fold change [4],log2 fold change [5],log2 fold change [6],log2 fold change [7],log2 fold change [8],log2 fold change [9],log2 fold change (IRAK-1-4 Inhibitor I),log2 fold change (ibrutinib),log2 fold change [10],log2 fold change (ralimetinib),log2 fold change [11],log2 fold change [12],log2 fold change [13],log2 fold change (pinometostat),log2 fold change [14],log2 fold change [15]
BRK1 isoform 2 (UniProt Q8WUW1),-0.115,0.003,0.279,0.04,0.027,0.072,0.051,-0.02,-0.08,-0.037,-0.026,-0.004,-0.045,-0.037,-0.018,0.058,-0.053,-0.157,0.064,0.145
ASH2L (UniProt Q9UBL3),-0.021,0.025,0.019,-0.062,-0.012,0.022,0.001,-0.029,-0.004,0.052,-0.022,-0.048,-0.046,0.004,-0.018,0.016,-0.004,-0.013,-0.013,-0.044
ARHGAP1 (UniProt Q07960),-0.039,0.014,0.025,0.021,0.038,0.021,0.021,-0.011,0.002,0.019,0.025,-0.014,-0.049,-0.022,-0.014,0.162,0.023,0,-0.011,-0.014
ABHD17A isoform 2 (UniProt Q96GS6),0,-0.011,-0.028,0.223,0.035,0.042,0.017,0.008,-0.068,0.11,0.076,0.001,-0.042,-0.034,-0.078,-0.126,0.062,0.079,-0.042,0.077
ARFRP1 (UniProt Q13795),-0.018,-0.017,0.096,0.008,0.12,0.048,0.057,0.015,-0.013,0.032,-0.083,0.031,0.02,0.004,-0.041,-0.028,-0.073,0.017,-0.044,0.075
AKR1C3 (UniProt P42330),0.063,0.067,0.117,-0.095,0.02,0.067,0.796 (active),-0.022,0.031,0.044,0.072,-0.108,0.015,0.085,0.265,0.025,-0.149,-0.069,-0.064,-0.049
ATP23 (UniProt Q9Y6H3),0.021,-0.079,-0.017,0.033,0.051,0.027,0.009,0.033,0.007,-0.014,0.091,-0.009,-0.004,-0.043,0.02,-0.136,0.025,-0.014,0.011,-0.01
ANKZF1 (UniProt Q9H8Y5),0.142,0.032,-0.141,0,0.015,-0.108,-0.035,-0.039,0.057,-0.022,-0.052,0.031,-0.19,0.189,0,-0.065,0.192,0.136,0.034,-0.069
ATP13A2 (UniProt Q9NQ11),0.047,0.012,0.011,0.096,0.024,0.099,0.01,-0.042,0.035,0.082,0.04,0.074,0.007,-0.033,-0.03,-0.511 (active),0.011,0.063,0.044,0.181
ACAP2 (UniProt Q15057),-0.002,0.054,0.062,-0.05,0.056,0.037,-0.032,-0.012,-0.042,-0.013,-0.033,-0.012,-0.038,0,-0.031,-0.065,0.061,0.029,-0.036,0.004
ATAD1 (UniProt Q8NBU5),0.037,0.036,0.295 (active),0.021,0.054,-0.022,0.059,0.123,0,-0.006,-0.007,0.011,-0.081,0.238 (active),-0.083,-0.077,0.038,0.041,-0.083,0.054
BAP1 (UniProt Q92560),0.182,-0.013,-0.142,-0.048,-0.128,0.06,-0.104,-0.05,-0.078,-0.088,-0.038,-0.056,-0.125,0.06,-0.014,-0.217,0.048,0.163,-0.116,-0.17
BRIX1 (UniProt Q8TDN6),-0.093,-0.05,-0.415,-0.089,0.003,0.046,-0.046,-0.167,0.017,-0.387,-0.1,-0.011,0.021,0.133,0.091,0.137,0.041,0.361,-0.051,-1.43 (active)
BCCIP isoform 2 (UniProt Q9P287),-0.1,0.023,0.027,0.026,-0.025,0.003,0.012,-0.007,-0.002,0.066,0.013,-0.025,0.008,-0.048,0.012,0.008,-0.012,0.029,-0.012,0.077
ATG9A (UniProt Q7Z3C6),0.044,0.03,0.057,-0.003,0.047,0.021,0.045,-0.005,-0.026,-0.023,0,0.081,-0.091,-0.023,-0.056,-0.176,0.06,0.015,-0.003,0.038
AP2A2 isoform 2 (UniProt O94973),0.007,0.014,-0.004,-0.012,0.007,0.004,0.072,-0.118,-0.284 (active),0.028,-0.003,-0.015,0.008,0.006,0.033,0.019,0.032,0.025,-0.02,0.107
